Values joined by “and” are separate entries in the source; they are usually repeats but may differ in a detail not shown here. Equal entries are not always repeated. The panel holds about 79,000 compounds, 15% with a hit somewhere; the sample as a whole holds those more often. Values without a mark were called inactive. Active and inactive are the calls of the source. No stated cut-off is given here; in the data, active means growth inhibition above about 70%; inactive means the rest.
Columns and labels:
[1] = NCI Yeast Anticancer Drug Screen. Data for the rad50 strain (AID 155);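 further: 0% = growth of vehicle-only cultures of the same strain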; settings: S. cerevisiae rad50 strain growth inhibition, hits give high values; at 50.0 µM unless noted
Summary of the method: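 Yeast carrying a defined DNA repair defect were exposed to test compounds, and growth was compared with vehicle-treated controls to give percent inhibition.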

[2] = NCI Yeast Anticancer Drug Screen. Data for the mec2-1 strain (AID 157); settings: S. cerevisiae mec2-1 strain, hits give high values; at 50.0 µM unless noted
Summary of the method: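 Vehicle-treated cultures served as reference for growth inhibition of compound-exposed mec2-1 yeast.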

[3] = NCI Yeast Anticancer Drug Screen. Data for the sgs1 mgt1 strain (AID 161);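 further: 0% = growth of cultures given vehicle only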; settings: S. cerevisiae sgs1 mgt1 strain, hits give high values; at 50.0 µM unless noted
Summary of the method: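 Test agents were incubated with a DNA-repair-mutant yeast strain. Growth was then read and compared against vehicle-treated controls.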

[4] = NCI Yeast Anticancer Drug Screen. Data for the cln2 rad14 strain (AID 165);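 further: 0% = growth equal to vehicle treated cultures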; settings: S. cerevisiae cln2 rad14 strain, hits give high values; at 50.0 µM unless noted
Summary of the method: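 Each compound was tested on cln2 rad14 yeast. Inhibition of growth was calculated against vehicle-exposed controls.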

[5] = NCI Yeast Anticancer Drug Screen. Data for the bub3 strain (AID 167); settings: S. cerevisiae bub3 mutant strain, hits give high values; at 50.0 µM unless noted
Summary of the method: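 Compounds were applied to a genetically altered yeast strain carrying a cell-cycle control defect. Growth inhibition was scored against vehicle-treated controls.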

[6] = NCI Yeast Anticancer Drug Screen. Data for the mlh1 rad18 strain (AID 175); settings: S. cerevisiae mlh1 rad18 strain growth inhibition, hits give high values; at 50.0 µM unless noted
Summary of the method: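 Vehicle-treated cultures served as the reference for growth inhibition in a yeast strain carrying DNA damage repair alterations exposed to each compound.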

Cc1cc2c(c(C(=O)O)c1C)-c1cccc(Cl)c1C2=O
growth inhibition [1]: -15.7% | growth inhibition [2]: -2.3% | growth inhibition [3]: -23.2% | growth inhibition [4]: -20.2% | growth inhibition [5]: -13.3% | growth inhibition [6]: -27.4%

Nc1ccccc1S(=O)(=O)Nc1c(N)nc(SCC(=O)O)[nH]c1=O
growth inhibition [1]: -15.4% | growth inhibition [2]: -21.9% | growth inhibition [3]: -10% | growth inhibition [4]: -4.2% | growth inhibition [5]: -12.9% | growth inhibition [6]: 0.65%

CC1=C(C(=O)OC(C)(C)C)C(c2ccc([N+](=O)[O-])cc2)C(C(=O)OC(C)(C)C)=C(C)N1
growth inhibition [1]: 0.2% | growth inhibition [2]: -4.9% | growth inhibition [3]: 3.85% | growth inhibition [4]: 12.2% | growth inhibition [5]: -12.8% | growth inhibition [6]: 15.4%

Cc1ccc(NC(=O)Oc2ccc(C#N)cc2)c(C)c1
growth inhibition [1]: 7.45% | growth inhibition [2]: -22.8% | growth inhibition [3]: -0.9% | growth inhibition [4]: 2.05% | growth inhibition [5]: -3.35% | growth inhibition [6]: 8.9%

COc1ccc2c(c1)[nH]c1c3ccc(OC)cc3oc(=O)c21
growth inhibition [1]: -52% | growth inhibition [2]: -50% | growth inhibition [3]: -35.5% | growth inhibition [4]: 1.95% | growth inhibition [5]: -38.6% | growth inhibition [6]: -33.9%

O=C(Nc1cccc(I)c1)OCCCl
growth inhibition [1]: 79.8% (active) | growth inhibition [2]: 7.5% | growth inhibition [3]: 87.2% (active) | growth inhibition [4]: 0.4% | growth inhibition [5]: -7.55% | growth inhibition [6]: 57.2%

CCOC(=O)c1ccc(NC(=O)Nc2ccc(F)cc2)cc1
growth inhibition [1]: 3.5% | growth inhibition [2]: -0.5% | growth inhibition [3]: 1% | growth inhibition [4]: 12.5% | growth inhibition [5]: 32.5% | growth inhibition [6]: 5.55%

Cc1ccc(OC/C=C/CSc2ccc(Br)cc2)cc1
growth inhibition [1]: 4.95% | growth inhibition [2]: 4.75% | growth inhibition [3]: 2.4% | growth inhibition [4]: -2.4% | growth inhibition [5]: -19.9% | growth inhibition [6]: -24.9%

CSc1nc(SC)c2cnn(CC3CO3)c2n1 (stereo unspecified)
growth inhibition [1]: 44.2% | growth inhibition [2]: -15.2% | growth inhibition [3]: 60.8% | growth inhibition [4]: 11.1% | growth inhibition [5]: -20.1% | growth inhibition [6]: 39.5%

CN(C)c1ccc(O[Si](Oc2ccc(N(C)C)cc2)(Oc2ccc(N(C)C)cc2)Oc2ccc(N(C)C)cc2)cc1
growth inhibition [1]: 27.6% | growth inhibition [2]: 37.2% | growth inhibition [3]: 25.8% | growth inhibition [4]: 29.4% | growth inhibition [5]: 14.3% | growth inhibition [6]: 43.8%

CN(C)C=Nc1ccc2c3c(cccc13)-c1ccccc1-2
growth inhibition [1]: -2.9% | growth inhibition [2]: -24.1% | growth inhibition [3]: 47.5% | growth inhibition [4]: -0.35% | growth inhibition [5]: 51.1% | growth inhibition [6]: 41%

NC1CCC[C@@H](O)[C@H]1O (stereo partly specified)
growth inhibition [1]: -4.9% | growth inhibition [2]: 22.9% | growth inhibition [3]: 8.7% | growth inhibition [4]: -7.1% | growth inhibition [5]: 9.6% | growth inhibition [6]: -0.55%

CSCCC(NC(=O)OCc1ccccc1)C(=O)O (stereo unspecified)
growth inhibition [1]: -31.4% | growth inhibition [2]: -0.6% | growth inhibition [3]: 5.05% | growth inhibition [4]: -25.2% | growth inhibition [5]: -4.5% | growth inhibition [6]: -4.45%

CC(=O)N(C(=O)CC(=O)NNCc1ccccc1Cl)c1ccc(Cl)cc1
growth inhibition [1]: -11.4% | growth inhibition [2]: -14.2% | growth inhibition [3]: -19.6% | growth inhibition [4]: -11.4% | growth inhibition [5]: -17% | growth inhibition [6]: 6.3%

CN1C2=NC(=O)NC(=O)C23OC3c2ccccc21 (stereo unspecified) (tested in a mixture with another compound)
growth inhibition [1]: 6.35% | growth inhibition [2]: 12% | growth inhibition [3]: -0.45% | growth inhibition [4]: 14.7% | growth inhibition [5]: 1.75% | growth inhibition [6]: 18.9%

CC(C)CC1N=C(NN=C(CCl)CCl)OP1(=O)NCCCCCCNP1(=O)OC(NN=C(CCl)CCl)=NC1CC(C)C (stereo unspecified)
growth inhibition [1]: 13.4% | growth inhibition [2]: 5.05% | growth inhibition [3]: 2.95% | growth inhibition [4]: 4.75% | growth inhibition [5]: 24.8% | growth inhibition [6]: 37.6%

Cn1c([N+](=O)[O-])cnc1CSc1nc(-c2ccccc2)no1
growth inhibition [1]: 17.9% | growth inhibition [2]: 1.8% | growth inhibition [3]: 33.8% | growth inhibition [4]: -1.1% | growth inhibition [5]: 5.25% | growth inhibition [6]: 33.1%

O=CC(O)C(Cl)C(Cl)C(O)CCl (stereo unspecified)
growth inhibition [1]: -0.65% and 2.1% | growth inhibition [2]: -1.85% and -3.6% | growth inhibition [3]: 0.65% and 8.3% | growth inhibition [4]: 9.75% and -46% | growth inhibition [5]: -2.65% and -11% | growth inhibition [6]: 40.7% and -14.5%

COc1ccc(C2c3cc4c(cc3C(O)C3CCC(=O)N23)OCO4)cc1 (stereo unspecified)
growth inhibition [1]: -31.6% | growth inhibition [2]: 3.3% | growth inhibition [3]: -17.2% | growth inhibition [4]: -1.25% | growth inhibition [5]: -7.4% | growth inhibition [6]: -15.1%

CCC(=O)Cc1nc2n(c1O)/C(=N/C(=O)Nc1ccc(Cl)cc1)N=N2
growth inhibition [1]: -2.05% | growth inhibition [2]: -7.5% | growth inhibition [3]: -2.9% | growth inhibition [4]: -35.8% | growth inhibition [5]: -15.2% | growth inhibition [6]: 11.6%

CCCCCCCCCCCCCCCCCC(O)CCCCCCCCCCCCCCCCC
growth inhibition [1]: -16.9% | growth inhibition [2]: -8.45% | growth inhibition [3]: -7.75% | growth inhibition [4]: -47.2% | growth inhibition [5]: 2.4% | growth inhibition [6]: -8.25%

Cc1ccc(C(=O)CC2=Nc3nnc(CCCCCCCc4nnc5n4C(=O)C(CC(=O)c4ccc(C)cc4)=N5)n3C2=O)cc1
growth inhibition [1]: -9.45% | growth inhibition [2]: 22.4% | growth inhibition [3]: -0.1% | growth inhibition [4]: -22% | growth inhibition [5]: -5.25% | growth inhibition [6]: -11.1%

O=C(NNC(=O)c1ccc(Cl)c(Cl)c1)c1ccccc1
growth inhibition [1]: -13.8% | growth inhibition [2]: 3.1% | growth inhibition [3]: -6.05% | growth inhibition [4]: -7.95% | growth inhibition [5]: 2.75% | growth inhibition [6]: -15.9%

CC1CC(C)(O)C2C3(C)CCCC2(COC3=O)C12CCC1(CCOC1=O)O2 (stereo unspecified)
growth inhibition [1]: 0.9% | growth inhibition [2]: -23.5% | growth inhibition [3]: 25.3% | growth inhibition [4]: 3.8% | growth inhibition [5]: -0.6% | growth inhibition [6]: 2.9%

Cc1cc(S(=O)(=O)Nc2nc(N)nc(N3N=CCC3C)n2)c(SCC(=O)O)cc1Cl (stereo unspecified)
growth inhibition [1]: -16% | growth inhibition [2]: 6.25% | growth inhibition [3]: 4.7% | growth inhibition [4]: -7% | growth inhibition [5]: -1.55% | growth inhibition [6]: 2.1%

COP(=O)(OC)/C(=C/c1cn(C(C)=O)c2ccccc12)NC(C)=O
growth inhibition [1]: -21% | growth inhibition [2]: -49.9% | growth inhibition [3]: -13.1% | growth inhibition [4]: 13.1% | growth inhibition [5]: 15.4% | growth inhibition [6]: -8.25%

C=CCOC(=O)c1ccccc1
growth inhibition [1]: 11.3% | growth inhibition [2]: 6.5% | growth inhibition [3]: 2.55% | growth inhibition [4]: 11.4% | growth inhibition [5]: -9.55% | growth inhibition [6]: -16.6%

NC(=O)C(=Cn1c(=S)[nH]c2ccc([N+](=O)[O-])cc21)C(N)=O
growth inhibition [1]: -10% | growth inhibition [2]: -40.9% | growth inhibition [3]: -9.9% | growth inhibition [4]: 11.7% | growth inhibition [5]: -22.6% | growth inhibition [6]: 31.9%

CCCCCCC(=O)OCC(=O)c1ccc(Br)cc1
growth inhibition [1]: 2.85% | growth inhibition [2]: 28.2% | growth inhibition [3]: 15.2% | growth inhibition [4]: -115% | growth inhibition [5]: 22.2% | growth inhibition [6]: 15%

O=C1c2cc3c(cc2CC12Cc1cc4c(cc1C2=O)CCC4)CCCC3 (stereo unspecified)
growth inhibition [1]: 6.45% | growth inhibition [2]: -52.5% | growth inhibition [3]: 1.45% | growth inhibition [4]: -29.1% | growth inhibition [5]: 0.35% | growth inhibition [6]: -22.5%

CCCCCCCCCCCC
growth inhibition [1]: -33.9% | growth inhibition [2]: 25.4% | growth inhibition [3]: 13.6% | growth inhibition [4]: -25.9% | growth inhibition [5]: 37.9% | growth inhibition [6]: -9.9%

C1CCN(CCC2CCNCC2)CC1
growth inhibition [1]: -5.4% | growth inhibition [2]: -18.3% | growth inhibition [3]: -12.1% | growth inhibition [4]: 1.8% | growth inhibition [5]: 7.65% | growth inhibition [6]: -1.6%

N#C/C(=C\c1c[nH]c2ccccc12)C(N)=O
growth inhibition [1]: 13.6% and 2.05% | growth inhibition [2]: 5.15% and -7.45% | growth inhibition [3]: 7.3% | growth inhibition [4]: 18.8% | growth inhibition [5]: -7.3% | growth inhibition [6]: 22.5% and 5.8%

CCCCCCCCCc1cc(=O)c2c(O)cccc2o1
growth inhibition [1]: -25.8% | growth inhibition [2]: -30.6% | growth inhibition [3]: -11% | growth inhibition [4]: -20.1% | growth inhibition [5]: 18.6% | growth inhibition [6]: -22.4%

O=C(O)C1Oc2cc3ccccc3cc2O1
growth inhibition [1]: 30.4% | growth inhibition [2]: 16.4% | growth inhibition [3]: 19.8% | growth inhibition [4]: 20.3% | growth inhibition [5]: 23.1% | growth inhibition [6]: 24.5%

Cc1cc(C)c(S)c(C)c1.[Cu+2]
growth inhibition [1]: -29.1% | growth inhibition [2]: -10.3% | growth inhibition [3]: -5.85% | growth inhibition [4]: -53.2% | growth inhibition [5]: -28.9% | growth inhibition [6]: -2.55%

— PubChem BioAssay (NCI)
